Test results published in PubChem BioAssay (Tox21).
Results filed as inconclusive are left out. Where a call stands in place of a potency, no number is given. Active and inactive are the calls of the source. Unless noted, the call rests on the fitted dose curve; in most records, active means well fitted curve in the direction sought with a large enough effect in the repeat runs; inconclusive means weak or mixed curves; inactive means no such curve, though single readings can be large; an effect the other way counts as inactive or inconclusive.

Legend:
[1] = qHTS assay to identify small molecule agonists of the estrogen receptor alpha (ER-alpha) signaling pathway in the presence of an antagonist - cell viability counter screen (AID 1259386);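 further: cells exposed to compounds for 22 h at 37 °C before the viability read; nearly all actives have a fitted effect of over 30% in size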; further: potency means the concentration at half of the fitted maximal effect
Procedure, shortened: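 The test measures whether compounds kill ER-alpha reporter cells (VM7Luc4E2) under antagonist co-treatment (ICI-182,780, 10.0nM). Fluorescence from CellTiter-Fluor is read after a 22hr exposure.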

[2] = qHTS assay to identify small molecule antagonists of the TGF-beta/Smad signaling pathway - cell viability counter screen (AID 1346824); further: nearly all actives have a fitted effect of over 50% in size; further: potency means the concentration at half of the fitted maximal effect
Procedure, shortened: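 SBE-bla HEK 293T cells, incubated overnight, then compound plus 0.25 ng/mL TGF-beta1 (stock added) for 5 hr at 37 C. Viability was read in the same wells by CellTiter-Glo luminescence after 30 min at room temperature.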

[3] = qHTS assay to identify small molecule agonists of the TGF-beta/Smad signaling pathway - cell viability counter screen (AID 1346829); further: nearly all actives have a fitted effect of over 45% in size; further: potency means the concentration at half of the fitted maximal effect
Procedure, shortened: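 Here the cytotoxicity of library compounds is measured in SBE-bla HEK 293T cells treated for 5 hr, using CellTiter-Glo added to wells already read for the beta-lactamase reporter.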

[4] = molecular target: Thyrotropin-releasing hormone receptor (Homo sapiens) (UniProt P34981); assay: qHTS assay to identify small molecule antagonists of the thyrotropin-releasing hormone receptor (TRHR) signaling pathway (AID 1346877; active means well fitted inhibition curve with a large enough effect in the repeat runs, not every such curve was filed as active; further: potency means the concentration at half of the fitted maximal effect)
Procedure, shortened: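 Overnight-plated (18 h, 37 °C) HEK293 cells expressing TRHR were dye-loaded 2 h, treated with compound, then stimulated with TRH at 1 nM final. Fluorescence intensity was captured every second for 3 min.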

[5] = molecular target: Thyrotropin-releasing hormone receptor (Homo sapiens) (UniProt P34981); assay: qHTS assay to identify small molecule agonists of the thyrotropin-releasing hormone receptor (TRHR) signaling pathway (AID 1346891; calls by dose curve; further: potency means the concentration at half of the fitted maximal effect; on activation: series mostly up to about 58 µM)
Procedure, shortened: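 Agonist-mode intracellular calcium readout: kinetic fluorescence over 3 min at 1 s intervals after compound addition to TRHR-HEK293 cells (18 h seeded, 2 h dye-loaded at 37 C). Fifteen concentrations, triplicates.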

[6] = qHTS assay to identify small molecule agonists of the progesterone receptor (PR) signaling pathway - cell viability counter screen (AID 1346799; calls by dose curve; further: nearly all actives have a fitted effect of over 45% in size; further: potency means the concentration at half of the fitted maximal effect)
Procedure, shortened: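 Cytotoxicity measured by CellTiter-Glo luminescence (30 min, RT) in the same wells as the PR beta-lactamase agonist read. Those HEK293T cells had 16 h compound treatment at 37 C in 2% charcoal-stripped FBS medium.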

[7] = qHTS assay to identify small molecule agonists of the TGF-beta/Smad signaling pathway (AID 1346859; active means well fitted activation curve with a large enough effect in the signal ratio in the repeat runs, not every such curve was filed as active; the % refers to the signal ratio; further: series mostly up to about 77 µM)
Procedure, shortened: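 Fluorescence (ex 405 nm; em 460 and 530 nm) was read 2 h after LiveBLAzer FRET substrate at RT. The preceding compound treatment of overnight-plated SBE-bla HEK293T cells lasted 5 h at 37 C.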

[8] = molecular target: Progesterone receptor (Homo sapiens) (UniProt P06401); assay: qHTS assay to identify small molecule agonists of the progesterone receptor (PR) signaling pathway (AID 1346784; calls by dose curve; further: nearly all actives have a fitted effect of over 30% in size)
Procedure, shortened: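 Agonist qHTS: compounds pinned onto 3,000 PR-UAS-bla HEK 293T cells per well in charcoal-stripped serum medium, 16hr at 37C, then beta-lactamase activity measured by LiveBLAzer FRET fluorescence after 2 hours at room temperature.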

[9] = molecular target: Progesterone receptor (Homo sapiens) (UniProt P06401); assay: qHTS assay to identify small molecule antagonists of the progesterone receptor (PR) signaling pathway (AID 1346795; active means well fitted inhibition curve with a large enough effect in the signal ratio in the repeat runs, not every such curve was filed as active; the % refers to the signal ratio; further: potency means the concentration at half of the fitted maximal effect)
Procedure, shortened: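 Antagonist mode with agonist R5020 at 1 nM final and 16 hr incubation at 37C. Reporter was beta-lactamase driven by UAS in HEK293T (PR-UAS-bla), 2% charcoal-stripped serum; signal from LiveBLAzer FRET substrate, 2 hr at room temperature.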

[10] = qHTS assay to identify small molecule antagonists of the progesterone receptor (PR) signaling pathway - cell viability counter screen (AID 1346798); further: nearly all actives have a fitted effect of over 50% in size; further: potency means the concentration at half of the fitted maximal effect
Procedure, shortened: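 Cytotoxicity read as CellTiter-Glo luminescence (30 min, room temperature) in the same wells as the beta-lactamase readout. HEK293T PR-UAS-bla cells in charcoal-stripped 2% FBS received compound and R5020, then 16 h at 37C, 5% CO2.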

Progesterone receptor (Homo sapiens), sequence (P06401 whole entry, looked up): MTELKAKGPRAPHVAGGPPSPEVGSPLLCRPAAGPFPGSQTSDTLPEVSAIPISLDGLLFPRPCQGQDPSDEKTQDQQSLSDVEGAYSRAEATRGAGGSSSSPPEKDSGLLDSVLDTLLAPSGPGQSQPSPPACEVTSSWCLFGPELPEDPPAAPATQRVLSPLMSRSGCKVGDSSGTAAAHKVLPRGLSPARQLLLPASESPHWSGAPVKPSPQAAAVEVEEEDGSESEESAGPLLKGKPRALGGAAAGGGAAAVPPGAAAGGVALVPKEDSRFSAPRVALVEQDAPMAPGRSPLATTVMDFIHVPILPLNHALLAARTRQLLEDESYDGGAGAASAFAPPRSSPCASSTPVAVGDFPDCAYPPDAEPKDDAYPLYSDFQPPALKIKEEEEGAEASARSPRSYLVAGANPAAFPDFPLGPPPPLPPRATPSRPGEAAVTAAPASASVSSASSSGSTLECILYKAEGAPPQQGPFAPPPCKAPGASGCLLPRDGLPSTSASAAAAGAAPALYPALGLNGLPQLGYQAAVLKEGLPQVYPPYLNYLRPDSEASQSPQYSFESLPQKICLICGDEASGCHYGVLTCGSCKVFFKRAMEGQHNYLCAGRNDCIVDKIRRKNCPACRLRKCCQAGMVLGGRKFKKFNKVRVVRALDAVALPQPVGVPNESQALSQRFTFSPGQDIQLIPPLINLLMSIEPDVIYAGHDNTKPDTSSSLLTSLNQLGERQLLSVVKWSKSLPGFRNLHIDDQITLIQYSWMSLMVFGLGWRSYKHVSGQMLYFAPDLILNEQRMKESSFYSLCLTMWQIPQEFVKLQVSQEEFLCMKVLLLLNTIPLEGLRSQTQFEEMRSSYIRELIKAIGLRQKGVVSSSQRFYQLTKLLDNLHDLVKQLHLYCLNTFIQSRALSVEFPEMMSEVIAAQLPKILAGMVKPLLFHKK
Thyrotropin-releasing hormone receptor (Homo sapiens), sequence (P34981 whole entry, looked up): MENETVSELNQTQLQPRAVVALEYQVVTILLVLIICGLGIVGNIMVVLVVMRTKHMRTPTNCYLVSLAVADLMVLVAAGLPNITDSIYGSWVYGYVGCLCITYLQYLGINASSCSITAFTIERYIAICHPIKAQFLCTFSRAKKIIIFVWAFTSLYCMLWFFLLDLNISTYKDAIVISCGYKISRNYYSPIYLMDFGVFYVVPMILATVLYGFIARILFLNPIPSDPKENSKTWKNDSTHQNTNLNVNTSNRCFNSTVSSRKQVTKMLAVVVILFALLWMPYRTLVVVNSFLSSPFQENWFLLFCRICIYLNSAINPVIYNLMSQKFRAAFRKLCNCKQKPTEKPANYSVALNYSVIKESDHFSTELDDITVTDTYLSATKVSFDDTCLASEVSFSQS

SMILES	Potency [1]	Potency [2]	Potency [3]	Potency [4]	Potency [5]	Potency [6]	Potency [7]	Potency [8]	Potency [9]	Potency [10]
[Cl][Au]([Cl])[Cl]	43.3 µM (active)	inactive	54.9 µM (active)	inactive	inactive					
CN(C)c1ccc(C2(c3ccc(N(C)C)cc3)OC(=O)c3cc(N(C)C)ccc32)cc1	inactive	inactive	inactive	inactive	inactive	inactive	inactive			
O=C(N/N=C/c1ccccc1O)c1ccncc1		inactive	inactive	inactive	inactive			inactive	10.6 µM (active)	
CC(C)(C)CC(C)(C)c1ccc(O)c(Cc2ccc(Cl)cc2Cl)c1	29.8 µM (active)	21.3 µM (active)	19 µM (active)	inactive	inactive					
CCN(CCC#N)c1ccc(N=Nc2c(Cl)cc([N+](=O)[O-])cc2Cl)cc1	8.63 µM (active)	inactive	inactive	inactive	inactive	inactive	inactive			
C/C=C1/C(=O)C[C@H]2[C@@H]3CCC4=CC(=O)CC[C@]4(C)[C@H]3CC[C@]12C	inactive	inactive	inactive							
CCOC(=O)/C=C(C)/C=C/C=C(C)/C=C/c1c(C)cc(OC)c(C)c1C		inactive	inactive			inactive		inactive		
CC(C)(C)C(=O)OCOC(=O)C1N2C(=O)CC2S(=O)(=O)C1(C)C (centres undefined)	inactive	inactive	inactive	inactive	inactive	inactive	inactive			
Oc1cccc(-c2c3nc(c(-c4cccc(O)c4)c4ccc([nH]4)c(-c4cccc(O)c4)c4nc(c(-c5cccc(O)c5)c5ccc2[nH]5)CC4)C=C3)c1	10.6 µM (active)	inactive	inactive				inactive			
O=C(O)c1cc(O)c2c(c1)C(=O)c1cccc(O)c1C2=O		inactive	inactive			inactive		inactive		inactive
COc1ccc(C(=O)/C(Br)=C\C(=O)O)cc1		inactive	inactive	inactive	inactive		inactive	inactive		inactive
CCCCc1oc2ccc(NS(C)(=O)=O)cc2c1C(=O)c1ccc(OCCCN(CCCC)CCCC)cc1	33.5 µM (active)	23.9 µM (active)		inactive	inactive					18.8 µM (active)
CCN(Cc1cccnc1)C(=O)c1cccc(Cl)c1[C@]1(C)C(=O)N(Cc2ccc(OC)cc2OC)c2ccc(Cl)cc21		inactive	inactive	inactive	inactive			inactive	16.1 µM (active)	inactive
Cc1cccc2c1cc1ccc3cccc4ccc2c1c34		inactive	inactive	inactive	inactive					inactive
CCOC(=O)O[C@H](C)OC(=O)c1ccc2c(c1)cc(C(=O)NC1CCN(C(C)C)CC1)n2Cc1cc(-c2ccc(Cl)s2)on1			45.8 µM (active)	inactive	inactive	22.7 µM (active)				22.7 µM (active)
OCCN(CCO)c1nc(N2CCCCC2)c2nc(N(CCO)CCO)nc(N3CCCCC3)c2n1		inactive	inactive	inactive	12 µM (active)					
CCc1cc(Cc2cc(CC)c(N)c(CC)c2)cc(CC)c1N		inactive	inactive	inactive	inactive	54.5 µM (active)	inactive			
O=C(Nc1cccc([N+](=O)[O-])c1)c1cc2ccccc2cc1O				inactive	inactive	inactive	inactive			24.3 µM (active)
CCCC(=O)OC[C@@H](OC(=O)CCC)[C@@H](OC(=O)CCC)[C@H](Cn1c2nc(=O)[nH]c(=O)c-2nc2cc(C)c(C)cc21)OC(=O)CCC		inactive	inactive	inactive	13.5 µM (active)					
NC(=O)C1(N2CCCCC2)CCN(CCCN2c3ccccc3CCc3ccc(Cl)cc32)CC1				inactive	inactive	16.8 µM (active)			23.7 µM (active)	
Oc1ccc(C2(c3ccc(O)cc3)CC3CC2C2CCCC32)cc1 (centres undefined)			inactive	inactive	inactive	58.7 µM (active)				
CCCCCCCC/C=C/CCCCCCCC1=NCCN1CCO		inactive	inactive	inactive	inactive	61.1 µM (active)				
O=C(Nc1cccc(C(F)(F)F)c1)c1cc(Br)cc(Br)c1O				inactive	inactive					21.7 µM (active)
CN1CCC(Nc2ncc3ncnc(Nc4ccc(F)c(Cl)c4)c3n2)CC1		inactive	inactive	inactive	inactive					
CNCc1cc(F)ccc1Oc1ccc(Cl)c(Cl)c1		inactive	inactive		34.7 µM (active)	inactive	inactive		61.1 µM (active)	inactive

SMILES	Potency [1]	Potency [2]	Potency [3]	Potency [4]	Potency [5]	Potency [6]	Potency [7]	Potency [8]	Potency [9]	Potency [10]
CC1=C(C(=O)OC(C)C)C(c2cccc([N+](=O)[O-])c2)C(C(=O)OC2CN(C(c3ccccc3)c3ccccc3)C2)=C(N)N1 (centres undefined)		inactive		inactive	inactive		inactive			
On1ccccc1=S		inactive	inactive	inactive	inactive		inactive		0.539 µM (active)	0.605 µM (active)
CC(C)(C)C1CCC(CC2=C(O)c3ccccc3C(=O)C2=O)CC1 (centres undefined)		inactive	inactive			inactive	inactive			inactive
O=[N+]([O-])c1ccccc1Nc1ccccc1		inactive	inactive	inactive	inactive	inactive	inactive			inactive
C=C(C)C(=O)OCC(O)COc1ccc(C(C)(C)c2ccc(OCC(O)COC(=O)C(=C)C)cc2)cc1 (centres undefined)				inactive	inactive		inactive		61.1 µM (active)	
O=c1[nH]sc2ccccc12		inactive	inactive			30.6 µM (active)	inactive			27.3 µM (active)
CCCCCCCCCOC(=O)c1ccc(O)cc1		inactive					inactive		24 µM (active)	
CCN(CC)CCCC(C)Nc1c2ccc(Cl)cc2nc2ccc(OC)cc12 (centres undefined)		inactive	inactive	inactive	inactive					
CCCCCCCCCCCCCCCCCC[N+](C)(C)Cc1ccccc1		49.5 µM (active)	49.5 µM (active)			7.77 µM (active)				27.6 µM (active)
O=C(Nc1ccc(Oc2ccc(Cl)cc2)c(Cl)c1)c1cc(I)cc(I)c1O		inactive	inactive	inactive	inactive		inactive		23.7 µM (active)	
CCCCCCCCCCCCCCCCCC[N+](C)(C)C		43.8 µM (active)	43.8 µM (active)	30.3 µM (active)	34.8 µM (active)	54.6 µM (active)	inactive			
CC[C@@]1(O)C(=O)OCc2c1cc1n(c2=O)Cc2c-1nc1ccccc1c2/C=N/OC(C)(C)C		inactive	inactive	inactive	inactive	inactive				
N=C1N=C(N)c2cc3ccccc3cc21				inactive	inactive	27.3 µM (active)				27.3 µM (active)
ON=C1CCCC1		inactive	inactive	inactive	inactive		inactive		inactive	inactive
CCN(C(=O)c1cc(C)cc(OC[C@H](C)Nc2ccncc2)c1)C(C)C		inactive	inactive	inactive	inactive	inactive	inactive			inactive
CC[C@@]1(O)C(=O)OCc2c1cc1n(c2=O)Cc2cc3c(CN(C)C)c(O)ccc3nc2-1		inactive	inactive							
Cc1cc(O)c(C(C)(C)C)cc1C(C)(C)C			49 µM (active)		inactive	48.6 µM (active)	inactive			
Cc1cc(=O)oc2cc(N(C)C)ccc12		inactive	inactive	inactive	inactive					
COc1ccc(CN2CCN(C(c3ccc(F)cc3)c3ccc(F)cc3)CC2)c(OC)c1OC		16.9 µM (active)	23.9 µM (active)	inactive	inactive	13.3 µM (active)				16.8 µM (active)
Nc1ccc2c3c(cccc13)-c1ccccc1-2		inactive	inactive	inactive	31.2 µM (active)	inactive				
CCOc1ccc2nc3cc(N)ccc3c(N)c2c1		inactive	inactive	inactive	inactive	inactive				
Cc1[nH]cnc1C[C@H]1CCc2c(C)c3ccccc3n2C1=O			inactive	inactive	inactive		inactive		37.6 µM (active)	
CCc1cc(SCc2sc(-c3ccc(C(F)(F)F)cc3)nc2CN2CCN(c3ccc(OC)cc3)CC2)ccc1OCC(=O)O		inactive		inactive		6.11 µM (active)			24.3 µM (active)	
O=C1Cc2cc(CCN3CCN(c4nsc5ccccc45)CC3)c(Cl)cc2N1		inactive	inactive	inactive	inactive	inactive	inactive		inactive	inactive
O=C(NOCC1CC1)c1ccc(F)c(F)c1Nc1ccc(I)cc1Cl		inactive	inactive	inactive	inactive		inactive			
